PubChem BioAssay (NCATS)
Records with an inconclusive call do not appear. Calls of active or inactive are those of the source. Calls follow the shape of the dose curve; as a rule, active = well fitted curve in the direction sought with a large enough effect; inconclusive = small, poorly fitted or top-dose-only effect, or another doubt; inactive = no such curve, though single readings can be large; an effect the other way counts as inactive or inconclusive.

Tests used:
[1] = biological target: Cellular tumor antigen p53 (Homo sapiens) (UniProt P04637); assay: Primary qHTS for small molecule compounds that upregulate eGFP-tagged delta133p53alpha (in N-terminal) cells. (AID 2060322); details: NCI-H358 eGFP-delta133p53alpha fluorescence, 24 h; activation: hits give high values;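 also: cells pre-induced with doxycycline then dosed without doxycycline; series mostly up to about 56 µM; 0% = DMSO vehicle and 100% = reference activator; nearly all actives have a fitted effect of over 75% in size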
Chain of Cellular tumor antigen p53 (Homo sapiens) (P04637 whole entry, looked up): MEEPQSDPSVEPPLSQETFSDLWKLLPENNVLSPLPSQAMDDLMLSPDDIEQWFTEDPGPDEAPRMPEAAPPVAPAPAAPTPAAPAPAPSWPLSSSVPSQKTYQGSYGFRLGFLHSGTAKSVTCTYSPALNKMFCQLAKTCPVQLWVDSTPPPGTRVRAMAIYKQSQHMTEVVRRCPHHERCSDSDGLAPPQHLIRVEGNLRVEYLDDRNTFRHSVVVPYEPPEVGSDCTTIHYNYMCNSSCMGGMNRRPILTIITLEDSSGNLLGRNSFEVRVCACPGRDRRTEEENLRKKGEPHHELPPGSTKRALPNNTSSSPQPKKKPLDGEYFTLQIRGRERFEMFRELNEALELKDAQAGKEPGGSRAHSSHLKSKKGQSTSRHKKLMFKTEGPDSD
In short: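 NCI-H358 cells pre-induced 24 h with 10 ng/ml doxycycline for eGFP-delta133p53alpha, plated dox-free and exposed 24 h at 37C to titrated compounds. Fixed, Hoechst-stained; gated GFP peak intensity by laser scanning cytometry, normalized to DMSO (0%) and 57.5 uM 5-azacytidine (100%).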

[2] = biological target: Aldehyde dehydrogenase, mitochondrial (Homo sapiens) (UniProt P05091); assay: qHTS for Inhibitors of the Aldehyde Dehydrogenase Family (ALDH2) Primary screen (AID 2061308);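 also: plate controls were vehicle for no effect and reference inhibitor for full effect; nearly all actives have a fitted effect of over 55% in size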
[3] = biological target: Retinaldehyde dehydrogenase 3 (Homo sapiens) (UniProt P47895); assay: qHTS for Inhibitors of the Aldehyde Dehydrogenase Family (ALDH1A3) Primary screen (AID 2061315);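 also: plate controls were DMSO vehicle for no effect and reference inhibitor for full effect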

CC(=O)NC(C(=O)OC1CCC(C)(C)C2CC=C3C(=O)OCC3(O)C12C)C(C)C (configuration not stated)
inactive: activation [1] -16.8% | Potency [2] | Potency [3]

CC(=O)C=C=C1C(C)(C)CC(O)CC1(C)O[C@@H]1O[C@H](CO[C@H]2OC[C@](O)(CO)[C@H]2O)[C@@H](O)[C@H](O)[C@H]1O (some centres not stated)
inactive: activation [1] -14.3% | Potency [2] | Potency [3]

N[C@H]1CN(c2c(F)cc3c(=O)c(C(=O)O)cn(C4C[C@@H]4F)c3c2Cl)CC12CC2 (some centres not stated)
inactive: activation [1] -26% | Potency [2] | Potency [3]

C[C@@H]1O[C@@H](O[C@@H]2[C@@H](O)[C@H](O[C@H]3[C@H](O[C@H]4CC[C@@]5(C)C(CC[C@]6(C)C5CC=C5[C@@H]7CC(C)(C)CC[C@]7(C(=O)O[C@@H]7O[C@H](CO)[C@@H](O)[C@H](O)[C@H]7O)CC[C@]56C)C4(C)C)O[C@H](C(=O)O)[C@@H](O)[C@@H]3O)OC[C@H]2O)[C@H](O)[C@H](O)[C@H]1O (some centres not stated)
inactive: activation [1] -27.5% | Potency [2] | Potency [3]
